# Measured values published in PubChem BioAssay (NCATS).
# “And” between values parts separate entries of the source, which are not always exact repeats. Equal values may be shown once. Records with an inconclusive call do not appear. Entries that show only a call come without a potency. Unmarked numbers belong to inactive results. The source made the active and inactive calls. Unless noted, calls follow the shape of the full dose curve.
# Columns and labels:
# [1] = target: Peroxisome proliferator-activated receptor delta (Homo sapiens) (UniProt Q03181); assay: qHTS assay for small molecule antagonists of peroxisome proliferator-activated receptor delta signaling (AID 588535; active = well fitted inhibition curve with a large enough effect in the signal ratio, with a control signal flat, not every such curve was filed as active; the % refers to the signal ratio; also: potency is read from the fitted curve at half-maximal effect)
# Peroxisome proliferator-activated receptor delta (Homo sapiens), sequence (Q03181 whole entry, looked up): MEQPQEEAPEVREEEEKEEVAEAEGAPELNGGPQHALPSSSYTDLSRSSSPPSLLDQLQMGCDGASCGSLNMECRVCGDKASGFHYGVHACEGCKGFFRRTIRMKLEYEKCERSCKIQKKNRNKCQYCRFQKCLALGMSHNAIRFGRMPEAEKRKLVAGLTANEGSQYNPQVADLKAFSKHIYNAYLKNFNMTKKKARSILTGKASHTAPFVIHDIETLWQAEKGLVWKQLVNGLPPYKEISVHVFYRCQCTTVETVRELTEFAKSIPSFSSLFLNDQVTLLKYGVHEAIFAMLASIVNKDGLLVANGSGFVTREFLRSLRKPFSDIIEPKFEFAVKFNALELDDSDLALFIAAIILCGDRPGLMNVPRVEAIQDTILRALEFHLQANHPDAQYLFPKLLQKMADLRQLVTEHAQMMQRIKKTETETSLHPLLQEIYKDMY
# Summary of the method: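 Titrations were run on PPAR-delta-UAS-bla HEK293T cells in charcoal/dextran-stripped serum, incubated 18 h at 37 C. CCF4 fluorescence (460/530 nm) after 2 h RT; Hill equation yields IC50 and maximal response.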
# [2] = target: Peroxisome proliferator-activated receptor gamma (Homo sapiens) (UniProt P37231); assay: qHTS assay for small molecule antagonists of peroxisome proliferator-activated receptor gamma signaling (AID 588537; active = well fitted inhibition curve with a large enough effect in the signal ratio, with a control signal flat, not every such curve was filed as active; the % refers to the signal ratio;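 also: reporter cells co-stimulated with 50 nM rosiglitazone agonist during compound treatment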)
# Peroxisome proliferator-activated receptor gamma (Homo sapiens), sequence (P37231 whole entry, looked up): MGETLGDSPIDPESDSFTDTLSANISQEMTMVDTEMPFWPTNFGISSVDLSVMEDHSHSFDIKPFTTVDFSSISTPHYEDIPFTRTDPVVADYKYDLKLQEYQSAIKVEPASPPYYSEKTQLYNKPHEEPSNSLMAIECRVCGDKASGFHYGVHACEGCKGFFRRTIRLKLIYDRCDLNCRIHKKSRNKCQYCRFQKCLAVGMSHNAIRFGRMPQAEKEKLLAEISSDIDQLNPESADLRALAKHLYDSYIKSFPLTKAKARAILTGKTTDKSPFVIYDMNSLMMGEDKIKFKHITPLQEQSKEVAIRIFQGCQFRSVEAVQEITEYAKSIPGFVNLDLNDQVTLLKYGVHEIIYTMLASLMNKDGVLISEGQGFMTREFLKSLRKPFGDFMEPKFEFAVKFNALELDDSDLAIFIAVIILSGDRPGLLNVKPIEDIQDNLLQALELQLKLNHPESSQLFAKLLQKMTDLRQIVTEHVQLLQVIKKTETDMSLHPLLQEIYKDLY
# Summary of the method: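 Antagonist-mode β-lactamase reporter screen run as a titration series. HEK293 PPARγ-UAS-bla cells are stimulated with rosiglitazone (50 nM final) for 16 h, then CCF4 is read at 460/530 nm. Data are scaled between DMSO and rosiglitazone and fitted to the Hill equation.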
# [3] = target: Vitamin D3 receptor (Homo sapiens) (UniProt P11473); assay: qHTS assay for small molecule antagonists of vitamin D receptor signaling (AID 588541);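 also: receptor activated by calcitriol during compound treatment; series mostly up to about 77 µM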
# Vitamin D3 receptor (Homo sapiens), sequence (P11473 whole entry, looked up): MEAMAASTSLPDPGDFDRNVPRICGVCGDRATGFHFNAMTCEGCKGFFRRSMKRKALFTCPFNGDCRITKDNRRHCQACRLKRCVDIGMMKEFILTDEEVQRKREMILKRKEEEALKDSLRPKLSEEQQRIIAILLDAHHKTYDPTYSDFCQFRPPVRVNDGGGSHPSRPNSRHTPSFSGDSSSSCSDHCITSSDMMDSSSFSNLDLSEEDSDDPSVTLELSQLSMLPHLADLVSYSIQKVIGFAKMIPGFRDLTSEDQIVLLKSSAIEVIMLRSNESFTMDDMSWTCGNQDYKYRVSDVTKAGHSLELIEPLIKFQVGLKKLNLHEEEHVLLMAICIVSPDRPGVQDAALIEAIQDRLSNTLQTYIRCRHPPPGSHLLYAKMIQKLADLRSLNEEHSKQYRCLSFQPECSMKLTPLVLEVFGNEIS
# Summary of the method: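 Antagonist-mode beta-lactamase reporter assay: HEK293T VDR-UAS-bla cells were exposed to titrated compound alongside 1-alpha,25-dihydroxyvitamin D3 at 3 nM final for 16 h. Values were normalized to the 50 nM agonist control and DMSO basal, with IC50 and efficacy from Hill equation fits.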
# [4] = qHTS assay for small molecule agonists of the antioxidant response element (ARE) signaling pathway (AID 651741; active = well fitted activation curve with a large enough effect in the signal ratio; the % refers to the signal ratio; also: potency is read from the fitted curve at half-maximal effect)
# Summary of the method: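 Beta-lactamase reporter under ARE control in HepG2 cells, 2,000 per well, was induced by 16 h compound treatment at 37 C. Read-out was fluorescence from LiveBLAzer B/G FRET substrate after 2 h at room temperature.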
# [5] = qHTS assay for small molecule activators of the nuclear factor-kappa B (NF-kB) signaling pathway (AID 651749; active = well fitted activation curve with a large enough effect in the signal ratio; the % refers to the signal ratio; also: potency is read from the fitted curve at half-maximal effect; as to activation: series mostly up to about 77 µM); conditions: NF-kB-bla ME-180 cells, beta-lactamase FRET ratio, 16 h; activation: stronger effect = higher value
# Summary of the method: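 Activation measured after 16 hr compound treatment at 37C, 5% CO2, of 2,000 ME-180 cells/well stably expressing an NF-kB response element–driven beta-lactamase reporter, via FRET-disruption fluorescence.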
# [6] = target: Androgen receptor (Homo sapiens) (UniProt P10275); assay: qHTS assay for small molecule antagonists of androgen receptor signaling (AID 588516; active = well fitted curve in the direction sought with a large enough effect in the signal ratio, with a control signal flat, not every such curve was filed as active; the % refers to the signal ratio)
# Androgen receptor (Homo sapiens), sequence (P10275 whole entry, looked up): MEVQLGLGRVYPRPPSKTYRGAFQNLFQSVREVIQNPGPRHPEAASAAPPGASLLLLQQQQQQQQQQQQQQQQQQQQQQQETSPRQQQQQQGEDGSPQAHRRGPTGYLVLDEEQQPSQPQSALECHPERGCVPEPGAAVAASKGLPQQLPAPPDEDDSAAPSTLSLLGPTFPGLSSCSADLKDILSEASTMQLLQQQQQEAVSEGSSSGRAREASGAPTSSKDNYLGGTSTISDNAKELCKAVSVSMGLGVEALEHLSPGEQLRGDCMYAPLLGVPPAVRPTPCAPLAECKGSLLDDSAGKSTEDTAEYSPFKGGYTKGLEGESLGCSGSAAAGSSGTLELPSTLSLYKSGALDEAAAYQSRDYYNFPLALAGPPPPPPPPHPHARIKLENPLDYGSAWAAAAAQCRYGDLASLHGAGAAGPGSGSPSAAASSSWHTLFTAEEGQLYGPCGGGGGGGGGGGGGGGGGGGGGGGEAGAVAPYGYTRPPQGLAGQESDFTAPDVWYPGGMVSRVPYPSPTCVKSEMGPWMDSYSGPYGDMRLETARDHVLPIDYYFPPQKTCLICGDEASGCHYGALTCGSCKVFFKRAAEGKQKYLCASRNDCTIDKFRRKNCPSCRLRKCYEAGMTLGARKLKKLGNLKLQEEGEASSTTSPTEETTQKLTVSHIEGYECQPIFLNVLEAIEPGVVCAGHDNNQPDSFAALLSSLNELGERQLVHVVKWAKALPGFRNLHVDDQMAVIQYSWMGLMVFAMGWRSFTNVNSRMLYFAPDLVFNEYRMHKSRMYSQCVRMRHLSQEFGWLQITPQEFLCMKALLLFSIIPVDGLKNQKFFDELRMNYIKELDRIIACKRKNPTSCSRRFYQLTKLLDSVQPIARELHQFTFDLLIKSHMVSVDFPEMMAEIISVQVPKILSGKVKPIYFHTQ
# Summary of the method: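 Antagonist mode: inhibition of R1881-stimulated (10 nM final) bla reporter in GeneBLAzer AR HEK 293 cells, 16 h at 37C, compounds titrated. IC50 and efficacy from Hill-equation fits of 405/460–530 nm FRET ratios.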
# [7] = target: Bile acid receptor (Homo sapiens) (UniProt Q96RI1); assay: qHTS assay for small molecule antagonists of farnesoid X receptor signaling (AID 588526)
# Bile acid receptor (Homo sapiens), sequence (Q96RI1 whole entry, looked up): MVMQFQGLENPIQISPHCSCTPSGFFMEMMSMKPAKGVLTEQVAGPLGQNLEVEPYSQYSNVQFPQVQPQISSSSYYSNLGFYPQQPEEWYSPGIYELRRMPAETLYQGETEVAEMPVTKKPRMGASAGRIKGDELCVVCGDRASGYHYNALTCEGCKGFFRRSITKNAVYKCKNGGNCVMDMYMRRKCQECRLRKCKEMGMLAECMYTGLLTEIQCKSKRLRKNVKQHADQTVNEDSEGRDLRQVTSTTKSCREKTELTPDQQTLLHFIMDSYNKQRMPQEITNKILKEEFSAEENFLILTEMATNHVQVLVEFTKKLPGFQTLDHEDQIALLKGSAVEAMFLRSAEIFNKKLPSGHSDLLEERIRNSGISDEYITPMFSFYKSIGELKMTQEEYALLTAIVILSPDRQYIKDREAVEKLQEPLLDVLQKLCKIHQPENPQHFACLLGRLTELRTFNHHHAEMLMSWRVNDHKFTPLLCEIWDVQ
# Summary of the method: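 Beta-lactamase reporter antagonist mode: HEK293T FXR-UAS-bla cells, titrated compound, CDCA stimulation, 16 h 37 C, CCF4 dye 2 h RT. Data normalized to CDCA 50 uM and DMSO; Hill-fit IC50.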
# [8] = qHTS assay for small molecule activators of the p53 signaling pathway (AID 651743; active = well fitted activation curve with a large enough effect in the signal ratio, not every such curve was filed as active; the % refers to the signal ratio; also: series mostly up to about 92 µM); conditions: HCT-116 p53RE-bla, beta-lactamase FRET ratio, 16 h; activation: stronger effect = higher value
# Summary of the method: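 After 16 hours compound treatment at 37 C, HCT-116 cells stably expressing p53RE-driven beta-lactamase were loaded with LiveBLAzer B/G FRET substrate for 2 hours at room temperature. Fluorescence intensity served as the p53 activation read-out.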
# [9] = target: Androgen receptor (Homo sapiens) (UniProt P10275); assay: qHTS assay for small molecule agonists of androgen receptor signaling (AID 588515; active = well fitted curve in the direction sought with a large enough effect in the signal ratio, with a control signal flat; the % refers to the signal ratio; also: potency is read from the fitted curve at half-maximal effect); conditions: AR-UAS-bla HEK293, beta-lactamase ratio, agonist 16 h; activation: stronger effect = higher value
# Summary of the method: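 Stimulation of an AR-responsive β-lactamase reporter in GripTite HEK293 cells was measured after 16 h compound exposure at 37 °C, via CCF4 fluorescence after 2 h RT. EC50 from Hill fits, normalized to R1881 at 30 nM.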
structure (smiles),measurement,setting,value
Cc1ccc(S(=O)(=O)N=C=O)cc1,Potency,[1],inactive
same,Potency,[2],inactive
same,Potency,[3],inactive
same,Potency,[4],inactive
same,activation,[5],-0.506%
Cn1c(=O)[nH]c(=O)n(C2CCCCC2)c1=O,outcome,[6],inactive
same,Potency,[7],inactive
same,Potency,[3],inactive
same,activation,[8],-1.53%
same,activation,[5],-1.18%
COc1nc(C)nc(NC(=O)NS(=O)(=O)c2ccccc2OCCCl)n1,Potency,[7],inactive
same,Potency,[1],inactive
same,activation,[8],-4.39%
O=C(O)CN(CCCN(CC(=O)O)CC(=O)O)CC(=O)O,activation,[9],-11.6%
same,Potency,[7],inactive
same,Potency,[1],14.1 µM (active)
same,activation,[5],0.672%
C[Si]1(C)O[Si](C)(C)O[Si](C)(C)O[Si](C)(C)O1,Potency,[7],inactive
same,Potency,[1],inactive
same,Potency,[2],inactive
same,Potency,[3],inactive
same,Potency,[4],inactive
same,activation,[8],-2.06%
same,activation,[5],0.122%
CCCCCCCCCC[N+](C)(C)Cc1ccccc1,activation,[9],-12.2%
same,Potency,[2],inactive
same,Potency,[3],inactive
same,activation,[8],6.02%
same,activation,[5],4.29%
CCCN(CCC)c1c([N+](=O)[O-])cc(C(F)(F)F)c(N)c1[N+](=O)[O-],Potency,[7],inactive
CCCCOCCOCCOC(=O)CCCCC(=O)OCCOCCOCCCC,Potency,[7],inactive
same,Potency,[1],inactive
same,Potency,[2],inactive
same,Potency,[3],inactive
same,activation,[5],-0.225%
CCO[Si](CCC#N)(OCC)OCC,Potency,[7],inactive
same,Potency,[2],inactive
same,Potency,[4],inactive
C[C@]12CCC(=O)C=C1CC[C@@H]1[C@@H]2[C@@H](O)C[C@]2(C=O)[C@@H](C(=O)CO)CC[C@@H]12,Potency,[9],15.8 µM (active)
same,Potency,[7],inactive
same,Potency,[2],inactive
same,Potency,[3],inactive
same,Potency,[4],inactive
same,activation,[8],-0.611%
same,activation,[5],-3.08%
CCc1c(C(=O)O)c(=O)cnn1-c1ccc(Cl)cc1,Potency,[7],inactive
same,Potency,[1],inactive
same,Potency,[2],inactive
same,Potency,[3],inactive
same,Potency,[4],inactive
same,activation,[8],1.9%
same,activation,[5],-0.428%
CC(C)c1cccc(C(C)C)c1,Potency,[7],inactive
same,Potency,[1],inactive
same,Potency,[3],inactive
same,Potency,[4],inactive
same,activation,[5],-0.667%
CCCCN(CCCC)CCCC,Potency,[7],inactive
same,Potency,[1],inactive
same,Potency,[3],inactive
same,Potency,[4],inactive
same,activation,[8],-3.01%
C=CCCCCCCCCC=O,Potency,[1],inactive
same,Potency,[2],inactive
same,Potency,[3],inactive
same,activation,[8],3.83%
CCCCCC1CCC(=O)O1 (stereo not drawn),Potency,[7],inactive
same,Potency,[1],inactive
same,Potency,[3],inactive
same,activation,[5],-1.34%
CCCCCCCC(=O)Oc1c(Br)cc(C#N)cc1Br,Potency,[7],inactive
same,Potency,[3],inactive
same,Potency,[4],61.1 µM (active)
same,activation,[8],6.26%
same,activation,[5],-2.23%
COC(=O)C1CCC(C(=O)OC)CC1 (stereo not drawn),Potency,[7],inactive
same,Potency,[1],inactive
same,Potency,[3],inactive
same,Potency,[4],inactive
same,activation,[8],8.46%
same,activation,[5],-2.67%
C#CCOC(=O)[C@@H](C)Oc1ccc(Oc2ncc(Cl)cc2F)cc1,Potency,[7],inactive
same,Potency,[2],inactive
same,Potency,[3],inactive
same,activation,[8],-3.45%
CC(C)OC(=O)c1ccccc1C(=O)OC(C)C,Potency,[7],inactive
same,Potency,[2],inactive
same,Potency,[3],inactive
same,activation,[5],-2.02%
O=S(c1ccc(Cl)cc1)c1cc(Cl)c(Cl)cc1Cl (stereo not drawn),activation,[9],-11.5%
same,Potency,[7],inactive
same,Potency,[1],inactive
same,Potency,[4],54.5 µM (active)
same,Potency,[5],7.94 µM (active)
c1ccc2cc3ccccc3cc2c1,Potency,[7],inactive
same,Potency,[2],inactive
same,Potency,[3],inactive
same,Potency,[4],inactive
same,activation,[8],7.64%
CC/C=C/CCCCCCCCCCOC(C)=O,Potency,[1],inactive
same,Potency,[2],inactive
same,Potency,[4],inactive
CCCCCCCC(=O)OC,Potency,[2],inactive
same,Potency,[3],inactive
same,Potency,[4],inactive
same,activation,[8],3.63%
same,activation,[5],-1.19%
CC(C)(C)c1cc(C(C)(C)C)c(O)c(C(C)(C)C)c1,Potency,[1],inactive
same,Potency,[2],inactive
CC(=O)CC(=O)Nc1ccc(C)cc1C,activation,[9],7%
same,outcome,[6],inactive
same,Potency,[7],inactive
same,Potency,[2],inactive
same,Potency,[4],inactive
same,activation,[8],-5.45%
same,activation,[5],0.179%
CC(=O)CC(=O)Nc1ccccc1C,activation,[8],-0.568%
same,activation,[5],-0.183%
C=CCCCCCCCCCCCC,activation,[9],-5.69%
same,outcome,[6],inactive
same,Potency,[7],inactive
same,Potency,[1],inactive
same,Potency,[2],inactive
same,Potency,[3],inactive
C=C[Si](C)(C)O[Si](C)(C)C=C,Potency,[2],inactive
same,Potency,[3],inactive
same,Potency,[4],inactive
same,activation,[8],-3.83%
same,activation,[5],-0.794%
NCCCCCCCCCCC(=O)O,activation,[9],0.655%
same,outcome,[6],inactive
same,Potency,[7],inactive
same,Potency,[1],inactive
same,Potency,[2],inactive
same,Potency,[3],inactive
same,Potency,[4],inactive
same,activation,[8],0.322%
same,activation,[5],-0.282%
O=C1CCCCCCCCCCC1,Potency,[1],inactive
same,Potency,[2],inactive
same,Potency,[4],inactive
same,activation,[8],-4.42%
CCCCOCC(C)O (stereo not drawn),Potency,[2],inactive
same,activation,[8],-6.14%
same,activation,[5],0.734% and -0.5%
CC(C)(C)C1CCC(O)CC1 (stereo not drawn),Potency,[1],inactive
same,Potency,[2],inactive
same,Potency,[4],inactive
same,activation,[8],-3.97%
C[Si](C)(Cl)[Si](C)(C)Cl,activation,[9],-5.2%
same,outcome,[6],inactive
same,Potency,[7],inactive
same,Potency,[1],inactive
same,Potency,[2],inactive
same,Potency,[3],inactive
same,Potency,[4],inactive
same,activation,[8],-0.0629%
same,activation,[5],-1.24%
